# Results: PubChem BioAssay (Tox21)
# Several values for one entry are separate records, joined by “and”; a condition that tells them apart may be missing. Identical values can stand only once. Inconclusive results are not listed. Entries that show only a call come without a potency. A structure can be active in one record and inactive in another. Activity calls are given as the source filed them. Unless noted, calls follow the shape of the dose curve; as a rule, active = well fitted curve in the direction sought with a large enough effect in the repeat runs; inconclusive = weak or mixed curves; inactive = no such curve, though single readings can be large; an effect the other way counts as inactive or inconclusive.
# How the values were obtained:
# [1] = qHTS assay to identify small molecule antagonists of the glucocorticoid receptor (GR) signaling pathway - cell viability counter screen (AID 720693); also: nearly all actives have a fitted effect of over 55% in size; also: potency is read from the fitted curve at half-maximal effect
# [2] = qHTS assay for identifying genotoxic compounds that show differential cytotoxicity against isogenic chicken DT40 cell lines with known DNA damage response pathways - wild type cell line (AID 743012); also: nearly all actives have a fitted effect of over 60% in size; also: potency is read from the fitted curve at half-maximal effect
# Outline: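 First, wild type DT40 cells were plated at 300 per well and equilibrated about 0.5 h at 37 C/5% CO2. Next, compounds in DMSO were added and exposure lasted 40 h. Finally, CellTiter-Glo was added for 30 min at room temperature and luminescence recorded.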
# [3] = qHTS assay for identifying genotoxic compounds that show differential cytotoxicity against isogenic chicken DT40 cell lines with known DNA damage response pathways - Rev3 mutant cell line (AID 743014); also: nearly all actives have a fitted effect of over 55% in size; also: potency is read from the fitted curve at half-maximal effect
# [4] = qHTS assay for identifying genotoxic compounds that show differential cytotoxicity against isogenic chicken DT40 cell lines with known DNA damage response pathways - Rad54/Ku70 mutant cell line (AID 743015); also: nearly all actives have a fitted effect of over 60% in size; also: potency is read from the fitted curve at half-maximal effect
# [5] = qHTS assay to identify small molecule antagonists of the androgen receptor (AR) signaling pathway - cell viability counter screen (AID 743033; also: nearly all actives have a fitted effect of over 45% in size; also: potency is read from the fitted curve at half-maximal effect)
# [6] = qHTS assay to identify small molecule antagonists of the androgen receptor (AR) signaling pathway using the MDA cell line - cell viability counter screen (AID 743041; also: nearly all actives have a fitted effect of over 45% in size)
# Outline: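 MDA-kb2 AR-luc cells (MMTV-luciferase, AR/GR responsive) treated with compounds plus R1881 agonist for 16 h at 37C. CellTiter-Fluor added at 15.5 h; fluorescence read after 30 min in the same wells.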
# [7] = biological target: Androgen receptor (Homo sapiens) (UniProt P10275); test: qHTS assay to identify small molecule agonists of the androgen receptor (AR) signaling pathway using the MDA cell line (AID 743040; also: nearly all actives have a fitted effect of over 20% in size)
# Outline: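 MDA-kb2 breast carcinoma cells carrying MMTV-luciferase (responsive to AR and GR), plated 5 h then treated 16 h with compounds at 37C, 0% CO2. Read-out was ONE-Glo luminescence after 30 min at room temperature.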
# [8] = biological target: Androgen receptor (Homo sapiens) (UniProt P10275); test: qHTS assay to identify small molecule antagonists of the androgen receptor (AR) signaling pathway using the MDA cell line (AID 743042; also: nearly all actives have a fitted effect of over 55% in size)
# Outline: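 MDA-kb2 breast carcinoma cells carrying MMTV-luciferase (AR/GR responsive) were co-treated with compounds and the agonist R1881 for 16 h at 37C. Inhibition read as ONE-Glo luminescence; CellTiter-Fluor fluorescence measured in parallel for cytotoxicity.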
# [9] = biological target: Androgen receptor (Homo sapiens) (UniProt P10275); test: qHTS assay to identify small molecule antagonists of the androgen receptor (AR) signaling pathway (AID 743035; active = well fitted inhibition curve with a large enough effect in the signal ratio in the repeat runs, not every such curve was filed as active; the % refers to the signal ratio)
# Outline: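 Beta-lactamase FRET read (2 h RT incubation with LiveBLAzer B/G) following 16 h of compound plus R1881 treatment of AR-UAS-bla HEK293 cells, which had been pre-incubated 4 h at 37C.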
# [10] = biological target: Androgen receptor (Homo sapiens) (UniProt P10275); test: qHTS assay to identify small molecule agonists of the androgen receptor (AR) signaling pathway (AID 743036; active = well fitted activation curve with a large enough effect in the signal ratio in the repeat runs, with a control signal flat, not every such curve was filed as active; the % refers to the signal ratio)
# Outline: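 Agonist activity was scored by beta-lactamase reporter fluorescence in stably transfected HEK293 cells exposed to compounds for 16 h at 37C and 5% CO2. Substrate loading took 2 h at room temperature.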
# Chain of Androgen receptor (Homo sapiens) (P10275 whole entry, looked up): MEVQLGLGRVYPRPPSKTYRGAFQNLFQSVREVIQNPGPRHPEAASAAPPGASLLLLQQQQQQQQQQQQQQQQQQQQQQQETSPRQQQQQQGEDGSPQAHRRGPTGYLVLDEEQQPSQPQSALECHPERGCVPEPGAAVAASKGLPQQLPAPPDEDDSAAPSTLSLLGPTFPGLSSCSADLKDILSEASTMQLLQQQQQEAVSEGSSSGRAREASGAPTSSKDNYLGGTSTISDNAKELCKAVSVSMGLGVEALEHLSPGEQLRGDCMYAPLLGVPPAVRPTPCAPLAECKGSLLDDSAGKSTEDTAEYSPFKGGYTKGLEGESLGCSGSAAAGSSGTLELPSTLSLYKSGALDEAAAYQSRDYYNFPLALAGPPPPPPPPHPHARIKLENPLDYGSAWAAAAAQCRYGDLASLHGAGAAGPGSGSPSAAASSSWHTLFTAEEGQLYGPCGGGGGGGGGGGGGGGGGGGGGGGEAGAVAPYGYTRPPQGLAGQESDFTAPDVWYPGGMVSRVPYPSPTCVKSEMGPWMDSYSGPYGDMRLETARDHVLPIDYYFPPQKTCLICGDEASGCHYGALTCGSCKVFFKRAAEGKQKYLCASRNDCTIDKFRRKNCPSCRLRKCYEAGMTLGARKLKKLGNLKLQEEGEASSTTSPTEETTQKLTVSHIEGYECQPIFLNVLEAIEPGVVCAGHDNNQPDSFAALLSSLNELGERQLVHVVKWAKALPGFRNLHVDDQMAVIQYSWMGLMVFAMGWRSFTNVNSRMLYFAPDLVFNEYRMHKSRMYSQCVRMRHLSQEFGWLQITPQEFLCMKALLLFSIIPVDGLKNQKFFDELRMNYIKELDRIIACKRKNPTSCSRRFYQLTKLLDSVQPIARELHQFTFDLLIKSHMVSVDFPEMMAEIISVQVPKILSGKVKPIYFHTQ
Compound,Potency [1],Potency [2],Potency [3],Potency [4],Potency [5],Potency [6],"activity change, negative = cytotoxicity [4]",Potency [7],Potency [8],Potency [9],outcome [10]
C=CC(C)(CCC=C(C)C)OC(C)=O (stereo not drawn),inactive,inactive,inactive and 54.5 µM (active),inactive,inactive,inactive,,,,,
CCCc1c(OCCCCc2nn[nH]n2)ccc(C(C)=O)c1O,inactive,29.8 µM (active),29.8 µM (active) and inactive,21.1 µM (active) and 54.5 µM (active),inactive,inactive,,,,,
O=P(O)(O)O,inactive,inactive,inactive,inactive,inactive,inactive,,,,,
COC(=O)Nc1nc2ccc(S(=O)c3ccccc3)cc2[nH]1 (stereo not drawn),inactive,9.44 µM (active) and 6.85 µM (active),11.9 µM (active) and 6.11 µM (active),13.3 µM (active) and 8.63 µM (active),inactive,inactive,,,,,
O=C(Nc1ccc([N+](=O)[O-])cc1Cl)c1cc(Cl)ccc1O,0.275 µM (active),422 nM (active) and 770 nM (active),473 nM (active) and 686 nM (active),473 nM (active) and 611 nM (active),1.51 µM (active) and 436 nM (active),,,,,,
C/C=C/C(=O)O,inactive,inactive,inactive,inactive,inactive,inactive,,,,,
Cc1c(OCC(F)(F)F)ccnc1CS(=O)c1nc2ccccc2[nH]1 (stereo not drawn),inactive,inactive,inactive and 54.5 µM (active),,inactive,inactive,,,,,
CC(=O)Oc1ccccc1C(=O)Nc1ncc([N+](=O)[O-])s1,11.2 µM (active),13.3 µM (active),10.6 µM (active) and 62.4 µM (active),13.3 µM (active),inactive and 7.06 µM (active),inactive,,,,,
COC(=O)C1=C(C)NC(C)=C(C(=O)OCCN(C)Cc2ccccc2)C1c1cccc([N+](=O)[O-])c1 (stereo not drawn),inactive,9.44 µM (active) and 19.2 µM (active),11.9 µM (active) and 21.6 µM (active),10.6 µM (active) and 19.2 µM (active),48.7 µM (active),inactive,,,,,
CCCCOCCOCCO,inactive,inactive,inactive,inactive,inactive,inactive,,,,,
CN(C)c1nc(N(C)C)nc(N(C)C)n1,inactive,inactive,inactive,,inactive,inactive,0.358% [at 8.55 µM] (inactive),,,,
CC(=O)CC/C=C(\C)CCC=C(C)C,inactive,inactive,inactive,inactive,inactive,inactive,,,,,
CCOC(=O)C(C#N)=C(c1ccccc1)c1ccccc1,inactive,23.7 µM (active) and 17.2 µM (active),26.6 µM (active) and 15.4 µM (active),19.3 µM (active),inactive,inactive,,,,,
CN(C)CCN(Cc1cccs1)c1ccccn1,inactive,29.8 µM (active) and inactive,inactive,inactive,inactive,inactive,,,,,
c1ccc2c(c1)c1cccc3ccc4cccc2c4c31,inactive,inactive,inactive,inactive,inactive,inactive,,inactive,inactive,,
Cc1ncc[nH]1,inactive,inactive,inactive,inactive,inactive,inactive,,,,,
C=C(C)C1CC=C(C)CC1 (stereo not drawn),inactive,inactive,inactive,inactive,inactive,inactive,,,,,
C=C(C)C(=O)OCCOC(=O)C(=C)C,inactive,inactive,inactive,inactive,inactive,inactive,,inactive,inactive,inactive,inactive
O=[N+]([O-])c1ccc2c(c1)Cc1ccccc1-2,inactive,inactive,inactive,inactive,inactive,inactive,,,,,
